# Where “and” joins values, the source holds several entries; their conditions need not be identical. Equal entries are not always repeated. This is part of a sample that, as a whole, favours compounds with a hit. Of some 83,000 tested, about 20% had one in any assay.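 Plates (96-well) were seeded with cells, treated with compound at one concentration, and incubated for 48 hours before percent growth was determined.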 Calls of active or inactive are those of the source. Rule for the calls: active = growth percent below 10; inactive = the rest.
# System: HL-60(TB) leukemia
# Assay: NCI-60 one-dose screen, 48 h (100 = growth as untreated, 0 = no growth, -100 = all killed)
# Settings: 10 µM unless noted
row,Compound,growth
1,COc1ccc2c(=O)cc(-c3ccccc3)[nH]c2c1,11.5% (inactive) and -29.9% (active)
2,CC(C)(C(=O)c1cccnc1)c1cccnc1,99.5% (inactive) and 126% (inactive)
3,COC1C[C@H](O[C@@H]2C[C@H](O[C@@H]3C[C@H](O[C@@H]4C(=O)c5c(cc6cc(O[C@H]7C[C@@H](O[C@H]8C[C@@H](O)[C@H](O)C(C)O8)[C@H](O)C(C)O7)c(C)c(O)c6c5O)C[C@H]4C(OC)C(=O)[C@@H](O)[C@@H](C)O)OC(C)[C@H]3O)OC(C)[C@@H]2O)OC(C)[C@@H]1O (stereo not given in full),-0.253% (active)
4,CC(C)OC1OC(OC(C)C)C(OC(C)C)OC1OC(C)C (stereo not given),87.2% (inactive)
5,C[C@@H](O)[C@H]1C(=O)N2C(C(=O)O)=C(SCCN=CN)C[C@H]12,19.1% (inactive)
6,CCOC(=O)c1cc2c(=O)oc3ccccc3c2oc1=O,106% (inactive)
7,COc1cc(C2CC(c3cccc(Br)c3)=NN2C(C)=O)cc(OC)c1OC (stereo not given),78.2% (inactive)
8,COc1ccc(Nc2nnc(-c3ccc(OC)c(OC)c3)o2)cc1,84.2% (inactive)
9,O=C(N=Nc1c(O)[nH]c2ccc(F)cc12)c1cc2ccccc2[nH]1,79.3% (inactive)
10,COc1ccc(-c2nc(/C=N/Nc3cc(C)nc4ccc(Cl)cc34)c(C)o2)cc1,-41% (active)
11,O=C(Cn1c(-c2ccc([N+](=O)[O-])cc2)nc2ccccc21)NNC(=O)c1cccnc1,65.9% (inactive)
12,O=C(NCCCN1CCOCC1)c1cccc(N2C(=O)/C(=C/c3ccc(F)cc3)SC2=S)c1,99.6% (inactive)
13,O=C(Nc1ccc(-c2nc3cc4ccccc4cc3[nH]2)cc1)c1cccc(Br)c1,42.3% (inactive)
14,CC(=O)c1ccc2c(c1)N(CCCN1CCN(CCO)CC1)c1ccccc1S2,73.9% (inactive) and 2.94% (active)
15,C=C1CCC2C3(C)COC(c4ccc(N(C)C)cc4)OC3CCC2(C)C1C/C=C1/C(=O)OCC1O (stereo not given),15.3% (inactive)
16,O=C(O)c1ccc(S(=O)(=O)O)cc1,115% (inactive)
17,COc1cc(-c2n/c(=C\c3c(O)[nH]c4ccc(Cl)cc34)cc3c2=Nc2ccccc2-3)ccc1F,96.6% (inactive)
18,Cc1ccc(N=C2CSc3nnc(-c4csc5c4CCCC5)n3N2)cc1,-25.4% (active)
19,CCC1S/C(=N\N=C(/C)c2ccc[nH]2)N(c2ccccc2)C1=O (stereo not given),-63.7% (active)
20,Cc1cc(Cl)nc(N(CCNc2ccnc3cc(Cl)ccc23)Cc2ccco2)n1,-47.7% (active)
21,Cn1c(O)c(C=NCCN=Cc2c(O)n(C)c(=O)n(C)c2=O)c(=O)n(C)c1=O,-60% (active)
22,Cc1[nH]c(C(=O)Nc2ccc(C(=O)N3CCN(c4cc5c(cc4F)c(=O)c(C(=O)O)cn5C4CC4)CC3)cc2OC(C)C)c(Cl)c1Cl,92.7% (inactive)
23,O=C(Nc1nc2ccc(F)cc2s1)c1cc(-c2ccc(F)cc2)n2nc(-c3ccccc3)cc2n1,92.9% (inactive)
24,CN(C)c1ccc(/C=C(\C#N)c2ccccc2)cc1,-9.62% (active) and 16% (inactive) and 9.8% (active)
25,COC(=O)CC1=C(c2ccc([N+](=O)[O-])cc2)CCC1=O,100% (inactive)
